# This is one part of a sample in which the strongest signals are shown more often than they occur.
# B1: LecRKVI.2 (protein)
# chain: RTTTNFAFRGFNGNQSKIRIEGAAMIKPDGLLRLTDRKSNVTGTAFYHKPVRLLNRNSTNVTIRSFSTSFVFVIIPSSSSNKGFGFTFTLSPTPYRLNAGSAQYLGVFNKENNGDPRNHVFAVEFDTVQGSRDDNTDRIGNDIGLNYNSRTSDLQEPVVYYNNDDHNKKEDFQLESGNPIQALLEYDGATQMLNVTVYPARLGFKPTKPLISQHVPKLLEIVQEEMYVGFTASTGKGQSSAHYVMGWSFSSGGERPIADVLILSELPPPPPNKAKKEGLNS
# Assays:
# Assay in all cases: glycan array binding signal (z-score within array); higher = stronger binding
# Conditions in all cases: glycan notation: IUPAC condensed, linker removed
# [1] = target: Fuc(a1-2)Gal(b1-3)GalNAc(b1-3)Gal(a1-4)Gal(b1-4)Glc
# Procedure, shortened: (§1)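 Negative Z-scores can be read as non-binding. The Z-score is calculated within each array and then averaged across arrays of one protein sequence at different concentrations or buffers and across linkers. Arrays, 3228 in all, were curated from the Consortium for Functional Glycomics database and kept only where the protein sequence was available.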
# [2] = target: Fuc(a1-2)Gal(b1-3)GlcNAc6S
# Procedure, shortened: as §1
# [3] = target: Fuc(a1-2)Gal(b1-3)[Fuc(a1-4)]GlcNAc
# Procedure, shortened: as §1
# [4] = target: Fuc(a1-2)Gal(b1-3)[Fuc(a1-4)]GlcNAc(b1-3)[Gal(b1-4)GlcNAc(b1-6)]Gal(b1-4)Glc
# Procedure, shortened: as §1
# [5] = target: Fuc(a1-2)Gal(b1-4)GlcNAc(b1-2)Man(a1-3)[Fuc(a1-2)Gal(b1-4)GlcNAc(b1-2)Man(a1-6)]Man(b1-4)GlcNAc(b1-4)GlcNAc
# Procedure, shortened: as §1
# [6] = target: Fuc(a1-2)Gal(b1-4)[Fuc(a1-3)]GlcNAc(b1-3)GalNAc
# Procedure, shortened: as §1
# [7] = target: Fuc(a1-2)Gal3S(b1-4)GlcNAc
# Procedure, shortened: as §1
# [8] = target: Fuc(a1-2)[Gal(a1-3)]Gal(b1-3)GalNAc(b1-3)Gal(a1-4)Gal(b1-4)Glc
# Procedure, shortened: as §1
# [9] = target: Fuc(a1-2)[Gal(a1-3)]Gal(b1-4)GlcNAc(b1-2)Man(a1-3)[Fuc(a1-2)[Gal(a1-3)]Gal(b1-4)GlcNAc(b1-2)Man(a1-6)]Man(b1-4)GlcNAc(b1-4)GlcNAc
# Procedure, shortened: as §1
# [10] = target: Fuc(a1-2)[GalNAc(a1-3)]Gal(b1-4)GlcNAc(b1-2)Man(a1-3)[Fuc(a1-2)[GalNAc(a1-3)]Gal(b1-4)GlcNAc(b1-2)Man(a1-6)]Man(b1-4)GlcNAc(b1-4)GlcNAc
# Procedure, shortened: as §1
# [11] = target: Fuc(a1-3)[Gal(b1-4)]GlcNAc(b1-6)GalNAc
# Procedure, shortened: as §1
# [12] = target: Gal(a1-3)Gal(b1-4)GlcNAc(b1-2)Man(a1-3)[Gal(a1-3)Gal(b1-4)GlcNAc(b1-2)Man(a1-6)]Man(b1-4)GlcNAc(b1-4)GlcNAc
# Procedure, shortened: as §1
# [13] = target: Gal(a1-3)[Gal(a1-4)]Gal(b1-4)GlcNAc
# Procedure, shortened: as §1
# [14] = target: Gal(a1-4)Gal(b1-3)GlcNAc(b1-2)Man(a1-3)[Gal(a1-4)Gal(b1-3)GlcNAc(b1-2)Man(a1-6)]Man(b1-4)GlcNAc(b1-4)GlcNAc
# Procedure, shortened: as §1
# Gal(b1-4)Gal = target: Gal(b1-4)Gal
# Procedure, shortened: as §1
# [15] = target: Gal(b1-4)GlcNAc(b1-2)[Gal(b1-4)GlcNAc(b1-4)]Man(a1-3)[GlcNAc(b1-4)][Gal(b1-4)GlcNAc(b1-2)Man(a1-6)]Man(b1-4)GlcNAc(b1-4)GlcNAc
# Procedure, shortened: as §1
# [16] = target: Gal(b1-4)GlcNAc(b1-3)Gal(b1-3)GalNAc
# Procedure, shortened: as §1
# [17] = target: Gal(b1-4)GlcNAc(b1-3)Gal(b1-4)Glc
# Procedure, shortened: as §1
# [18] = target: Gal(b1-4)GlcNAc(b1-3)Gal(b1-4)GlcNAc(b1-2)Man(a1-3)[Gal(b1-4)GlcNAc(b1-3)Gal(b1-4)GlcNAc(b1-2)Man(a1-6)]Man(b1-4)GlcNAc(b1-4)[Fuc(a1-6)]GlcNAc
# Procedure, shortened: as §1
# [19] = target: Gal(b1-4)GlcNAc(b1-3)Gal(b1-4)GlcNAc(b1-3)Gal(b1-4)GlcNAc(b1-2)Man(a1-3)[Gal(b1-4)GlcNAc(b1-3)Gal(b1-4)GlcNAc(b1-3)Gal(b1-4)GlcNAc(b1-2)Man(a1-6)]Man(b1-4)GlcNAc(b1-4)GlcNAc
# Procedure, shortened: as §1
# [20] = target: Gal(b1-4)GlcNAc(b1-3)Gal(b1-4)GlcNAc(b1-3)Gal(b1-4)GlcNAc(b1-3)Gal(b1-4)GlcNAc(b1-3)Gal(b1-4)GlcNAc(b1-2)[Gal(b1-4)GlcNAc(b1-3)Gal(b1-4)GlcNAc(b1-3)Gal(b1-4)GlcNAc(b1-3)Gal(b1-4)GlcNAc(b1-3)Gal(b1-4)GlcNAc(b1-6)]Man(a1-6)[Gal(b1-4)GlcNAc(b1-3)Gal(b1-4)GlcNAc(b1-3)Gal(b1-4)GlcNAc(b1-3)Gal(b1-4)GlcNAc(b1-3)Gal(b1-4)GlcNAc(b1-2)Man(a1-3)]Man(b1-4)GlcNAc(b1-4)[Fuc(a1-6)]GlcNAc
# Procedure, shortened: as §1
# [21] = target: Gal(b1-4)GlcNAc(b1-3)GalNAc
# Procedure, shortened: as §1
# [22] = target: Gal(b1-4)GlcNAc(b1-6)[Gal(b1-3)]GalNAc
# Procedure, shortened: as §1
# Gal4S6S(b1-4)GlcNAc = target: Gal4S6S(b1-4)GlcNAc
# Procedure, shortened: as §1
# GalNAc(a1-3)Gal = target: GalNAc(a1-3)Gal
# Procedure, shortened: as §1
# GlcNAc(b1-3)Fuc = target: GlcNAc(b1-3)Fuc
# Procedure, shortened: as §1
# [23] = target: GlcNAc(b1-3)Gal(b1-4)GlcNAc(b1-3)Gal(b1-4)GlcNAc
# Procedure, shortened: as §1
# [24] = target: GlcNAc(b1-3)[GlcNAc(b1-4)][GlcNAc(b1-6)]GlcNAc
# Procedure, shortened: as §1
# [25] = target: GlcNAc(b1-4)Gal(b1-4)GlcNAc
# Procedure, shortened: as §1
# GlcNAc(b1-4)GlcNAc = target: GlcNAc(b1-4)GlcNAc
# Procedure, shortened: as §1
# [26] = target: GlcNAc(b1-4)GlcNAc(b1-4)GlcNAc
# Procedure, shortened: as §1
# Kdn(a2-3)Gal(b1-4)GlcNAc = target: Kdn(a2-3)Gal(b1-4)GlcNAc
# Procedure, shortened: as §1
# [27] = target: Man(a1-3)[Man(a1-6)]Man(b1-4)GlcNAc(b1-4)GlcNAc
# Procedure, shortened: as §1
# MurNAc(b1-4)GlcNAc = target: MurNAc(b1-4)GlcNAc
# Procedure, shortened: as §1
# [28] = target: Neu5Ac(a2-3)Gal(b1-3)GalNAc
# Procedure, shortened: as §1
# [29] = target: Neu5Ac(a2-3)Gal(b1-3)GlcNAc(b1-2)Man
# Procedure, shortened: as §1
# [30] = target: Neu5Ac(a2-3)Gal(b1-3)GlcNAc(b1-2)Man(a1-3)[GlcNAc(b1-4)][Neu5Ac(a2-3)Gal(b1-3)GlcNAc(b1-2)Man(a1-6)]Man(b1-4)GlcNAc(b1-4)GlcNAc
# Procedure, shortened: as §1
# [31] = target: Neu5Ac(a2-3)Gal(b1-3)[Fuc(a1-4)]GlcNAc
# Procedure, shortened: as §1
# [32] = target: Neu5Ac(a2-3)Gal(b1-3)[Fuc(a1-4)]GlcNAc(b1-3)Gal(b1-4)[Fuc(a1-3)]GlcNAc
# Procedure, shortened: as §1
# [33] = target: Neu5Ac(a2-3)Gal(b1-3)[GlcNAc(b1-6)]GalNAc
# Procedure, shortened: as §1
# [34] = target: Neu5Ac(a2-3)Gal(b1-4)GlcNAc(b1-2)Man
# Procedure, shortened: as §1
# [35] = target: Neu5Ac(a2-3)Gal(b1-4)GlcNAc(b1-3)Gal
# Procedure, shortened: as §1
# [36] = target: Neu5Ac(a2-3)Gal(b1-4)GlcNAc(b1-3)Gal(b1-4)GlcNAc
# Procedure, shortened: as §1
# [37] = target: Neu5Ac(a2-3)Gal(b1-4)[Fuc(a1-3)]GlcNAc(b1-6)[Gal(b1-3)]GalNAc
# Procedure, shortened: as §1
# [38] = target: Neu5Ac(a2-6)Gal(b1-4)GlcNAc(b1-2)Man(a1-3)[Gal(b1-4)GlcNAc(b1-2)Man(a1-6)]Man(b1-4)GlcNAc(b1-4)GlcNAc
# Procedure, shortened: as §1
# [39] = target: Neu5Ac(a2-6)Gal(b1-4)GlcNAc(b1-2)Man(a1-3)[GlcNAc(b1-2)Man(a1-6)]Man(b1-4)GlcNAc(b1-4)GlcNAc
# Procedure, shortened: as §1
# [40] = target: Neu5Ac(a2-6)Gal(b1-4)GlcNAc(b1-2)Man(a1-3)[Neu5Ac(a2-6)Gal(b1-4)GlcNAc(b1-2)Man(a1-6)]Man(b1-4)GlcNAc(b1-4)GlcNAc
# Procedure, shortened: as §1
# [41] = target: Neu5Ac(a2-6)Gal(b1-4)GlcNAc(b1-3)Gal(b1-4)GlcNAc(b1-2)Man(a1-3)[Neu5Ac(a2-6)Gal(b1-4)GlcNAc(b1-3)Gal(b1-4)GlcNAc(b1-2)Man(a1-6)]GalNAc
# Procedure, shortened: as §1
# [42] = target: Neu5Ac(b2-6)Gal(b1-4)GlcNAc
# Procedure, shortened: as §1
# [43] = target: Neu5Gc(a2-6)Gal(b1-4)GlcNAc
# Procedure, shortened: as §1
# [44] = target: Neu5Gc(a2-8)Neu5Gc(a2-3)Gal(b1-4)GlcNAc
# Procedure, shortened: as §1
binder,measurement,setting,value
B1,glycan array binding signal (z-score),[1],-0.133
same,glycan array binding signal (z-score),[2],-0.436
same,glycan array binding signal (z-score),[3],-0.312
same,glycan array binding signal (z-score),[4],-0.205
same,glycan array binding signal (z-score),[5],3.27
same,glycan array binding signal (z-score),[6],4.76
same,glycan array binding signal (z-score),[7],-0.468
same,glycan array binding signal (z-score),[8],-0.403
same,glycan array binding signal (z-score),[9],0.276
same,glycan array binding signal (z-score),[10],4.57
same,glycan array binding signal (z-score),[11],3.86
same,glycan array binding signal (z-score),[12],3.09
same,glycan array binding signal (z-score),[13],-0.211
same,glycan array binding signal (z-score),[14],5.85
same,glycan array binding signal (z-score),Gal(b1-4)Gal,-0.396
same,glycan array binding signal (z-score),[15],-0.319
same,glycan array binding signal (z-score),[16],-0.047
same,glycan array binding signal (z-score),[17],-0.296
same,glycan array binding signal (z-score),[18],3.44
same,glycan array binding signal (z-score),[19],6.91
same,glycan array binding signal (z-score),[20],0.566
same,glycan array binding signal (z-score),[21],-0.373
same,glycan array binding signal (z-score),[22],1.83
same,glycan array binding signal (z-score),Gal4S6S(b1-4)GlcNAc,-0.352
same,glycan array binding signal (z-score),GalNAc(a1-3)Gal,3.89
same,glycan array binding signal (z-score),GlcNAc(b1-3)Fuc,-0.233
same,glycan array binding signal (z-score),[23],-0.415
same,glycan array binding signal (z-score),[24],-0.429
same,glycan array binding signal (z-score),[25],-0.256
same,glycan array binding signal (z-score),GlcNAc(b1-4)GlcNAc,-0.232
same,glycan array binding signal (z-score),[26],-0.408
same,glycan array binding signal (z-score),Kdn(a2-3)Gal(b1-4)GlcNAc,-0.49
same,glycan array binding signal (z-score),[27],-0.376
same,glycan array binding signal (z-score),MurNAc(b1-4)GlcNAc,-0.279
same,glycan array binding signal (z-score),[28],-0.423
same,glycan array binding signal (z-score),[29],-0.335
same,glycan array binding signal (z-score),[30],-0.407
same,glycan array binding signal (z-score),[31],-0.318
same,glycan array binding signal (z-score),[32],-0.388
same,glycan array binding signal (z-score),[33],-0.402
same,glycan array binding signal (z-score),[34],-0.25
same,glycan array binding signal (z-score),[35],-0.323
same,glycan array binding signal (z-score),[36],-0.162
same,glycan array binding signal (z-score),[37],3.09
same,glycan array binding signal (z-score),[38],0.37
same,glycan array binding signal (z-score),[39],-0.274
same,glycan array binding signal (z-score),[40],0.07
same,glycan array binding signal (z-score),[41],3.81
same,glycan array binding signal (z-score),[42],-0.393
same,glycan array binding signal (z-score),[43],-0.356
same,glycan array binding signal (z-score),[44],-0.395
